In the supplement of paper PMC10849652:
Targets with a hit are over-represented here; the source holds about 8,800 in all. About 0.5% of all pairs of compound and target were hits. A number with no mark means an inactive call.

Tests used:
Test in all cases: log2 fold change, soluble protein after heating vs DMSO (PISA); higher = thermal stabilisation; K562 lysate, 10 uM; active = over 0.2 and 3.5 SD of the protein, either way, in both replicates (recomputed)
[1] = compound: C#Cc1cccc(Nc2ncnc3cc(OCCOC)c(OCCOC)cc23)c1 [erlotinib]
Procedure, shortened: (§1)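 K562 pellets were dounce-homogenised in PBS pH 7.4 with 1 mM MgCl2, and the crude extract at 1 mg/mL protein was treated with 10 μM compound for 30 min. Aliquots were heated for 3 min across 48°C-58°C, pooled, and brought to 0.5% NP-40 at 4°C; soluble protein was the supernatant after 21,000xg for 90 min. Soluble protein was quantified by TMTpro 16plex LC-MS/MS with channel sums equalised, and reported as log2 fold change in thermal stability against DMSO controls, with values from duplicates.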

[2] = compound: C/C(=N\NC(=O)C1=CC(=CC=C1)S(=O)(=O)N2CCOCC2)/C3=C(C=CC(=C3)Cl)O
Procedure, shortened: as §1

[3] = compound: C1=CC(=CC=C1C2=NC3=C(N2)C=C(C=C3)C(=O)N)OC4=CC=C(C=C4)Cl
Procedure, shortened: as §1

[4] = compound: C1=CC2=C(C=CC(=C2)/C=C\3/C(=O)NC(=NCC4=CC=CS4)S3)N=C1
Procedure, shortened: as §1

[5] = compound: C1=CC2=NC=CN=C2C=C1/C=C/3\C(=O)NC(=O)S3
Procedure, shortened: as §1

[6] = compound: C1=CC=C(C=C1)C2=NC(=C(N2)C3=CC=NC=C3)C4=CC(=C(C=C4)Cl)O
Procedure, shortened: as §1

[7] = compound: C1=CC=C2C(=C1)C3=NNC4=CC=CC(=C43)C2=O
Procedure, shortened: as §1

[8] = compound: C1CCN(C1)C(=O)NC2=CC=CC(=C2)NC3=NC=C(C(=N3)NCCC4=CN=CN4)Br
Procedure, shortened: as §1

[9] = compound: C1CN(CCC1(CC2=CC=C(C=C2)Cl)N)C3=NC=NC4=C3C=CN4
Procedure, shortened: as §1

[10] = compound: C1COCCN1CCN2C3=CC=CC=C3N=C2NC(=O)C4=CC(=CC=C4)[N+](=O)[O-] [IRAK-1-4 Inhibitor I]
Procedure, shortened: as §1

[11] = compound: C=CC(=O)N1CCC[C@@H](n2nc(-c3ccc(Oc4ccccc4)cc3)c3c(N)ncnc32)C1 [ibrutinib]
Procedure, shortened: as §1

[12] = compound: CC(=O)c1cnc2ccc(-c3cc(Cl)c(O)c(Cl)c3)nc2c1N[C@H]1CC[C@H](CN(C)C)CC1
Procedure, shortened: as §1

[13] = compound: CC(C)(C)Cn1c(N)nc2ccc(-c3[nH]c(C(C)(C)C)nc3-c3ccc(F)cc3)nc21 [ralimetinib]
Procedure, shortened: as §1

[14] = compound: CC(C)(O)CC(=O)NCCn1ccc2ncnc(Nc3ccc(Oc4cccc(C(F)(F)F)c4)c(Cl)c3)c21
Procedure, shortened: as §1

[15] = compound: CC(C)C1=C2N=C(C=C(N2N=C1)NCC3=CC=CC=C3)NCCCCCCN
Procedure, shortened: as §1

[16] = compound: CC1=C(C(CC(=O)N1)C2=CC=C(C=C2)C(F)(F)F)C(=O)NC3=C(C=C4C(=C3)C=NN4)F
Procedure, shortened: as §1

[17] = compound: CC1=C(C2=C(C=C1)C(=O)C3=CC=CC=C3N2CCCN)C
Procedure, shortened: as §1

[18] = compound: CC1=C(C=C(C=C1)NC(=O)C2=CC(=CC=C2)C(C)(C)C#N)NC3=CC4=C(C=C3)N=CN(C4=O)C
Procedure, shortened: as §1

[19] = compound: CC1=C(C=C(C=C1)NC(=O)C2=CC(=CC=C2)N(C)C)NC(=O)C3=CC=C(C=C3)O
Procedure, shortened: as §1

[20] = compound: CC1=CC=C(C=C1)SC2=C3C=C(SC3=CN=C2)C(=O)N
Procedure, shortened: as §1

Chain of UniProt Q12904 (Q12904 whole entry, looked up): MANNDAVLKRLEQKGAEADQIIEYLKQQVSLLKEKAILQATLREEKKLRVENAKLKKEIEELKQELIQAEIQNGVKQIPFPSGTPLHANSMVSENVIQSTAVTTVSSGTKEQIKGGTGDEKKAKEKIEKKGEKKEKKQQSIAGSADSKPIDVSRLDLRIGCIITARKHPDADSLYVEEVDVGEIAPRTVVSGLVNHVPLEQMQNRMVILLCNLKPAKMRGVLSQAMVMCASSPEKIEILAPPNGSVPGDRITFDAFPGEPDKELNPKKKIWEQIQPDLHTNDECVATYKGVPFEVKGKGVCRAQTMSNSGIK
Chain of UniProt P17707 (P17707 whole entry, looked up): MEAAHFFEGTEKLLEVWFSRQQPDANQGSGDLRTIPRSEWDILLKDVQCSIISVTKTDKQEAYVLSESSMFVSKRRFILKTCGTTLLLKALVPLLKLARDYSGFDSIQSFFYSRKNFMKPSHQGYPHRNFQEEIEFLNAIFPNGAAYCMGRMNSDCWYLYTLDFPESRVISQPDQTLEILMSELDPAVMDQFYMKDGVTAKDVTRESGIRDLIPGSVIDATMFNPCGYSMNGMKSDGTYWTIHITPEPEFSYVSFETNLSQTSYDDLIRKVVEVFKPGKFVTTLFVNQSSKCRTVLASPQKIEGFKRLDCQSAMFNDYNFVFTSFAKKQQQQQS
Chain of UniProt Q96NW4 (Q96NW4 whole entry, looked up): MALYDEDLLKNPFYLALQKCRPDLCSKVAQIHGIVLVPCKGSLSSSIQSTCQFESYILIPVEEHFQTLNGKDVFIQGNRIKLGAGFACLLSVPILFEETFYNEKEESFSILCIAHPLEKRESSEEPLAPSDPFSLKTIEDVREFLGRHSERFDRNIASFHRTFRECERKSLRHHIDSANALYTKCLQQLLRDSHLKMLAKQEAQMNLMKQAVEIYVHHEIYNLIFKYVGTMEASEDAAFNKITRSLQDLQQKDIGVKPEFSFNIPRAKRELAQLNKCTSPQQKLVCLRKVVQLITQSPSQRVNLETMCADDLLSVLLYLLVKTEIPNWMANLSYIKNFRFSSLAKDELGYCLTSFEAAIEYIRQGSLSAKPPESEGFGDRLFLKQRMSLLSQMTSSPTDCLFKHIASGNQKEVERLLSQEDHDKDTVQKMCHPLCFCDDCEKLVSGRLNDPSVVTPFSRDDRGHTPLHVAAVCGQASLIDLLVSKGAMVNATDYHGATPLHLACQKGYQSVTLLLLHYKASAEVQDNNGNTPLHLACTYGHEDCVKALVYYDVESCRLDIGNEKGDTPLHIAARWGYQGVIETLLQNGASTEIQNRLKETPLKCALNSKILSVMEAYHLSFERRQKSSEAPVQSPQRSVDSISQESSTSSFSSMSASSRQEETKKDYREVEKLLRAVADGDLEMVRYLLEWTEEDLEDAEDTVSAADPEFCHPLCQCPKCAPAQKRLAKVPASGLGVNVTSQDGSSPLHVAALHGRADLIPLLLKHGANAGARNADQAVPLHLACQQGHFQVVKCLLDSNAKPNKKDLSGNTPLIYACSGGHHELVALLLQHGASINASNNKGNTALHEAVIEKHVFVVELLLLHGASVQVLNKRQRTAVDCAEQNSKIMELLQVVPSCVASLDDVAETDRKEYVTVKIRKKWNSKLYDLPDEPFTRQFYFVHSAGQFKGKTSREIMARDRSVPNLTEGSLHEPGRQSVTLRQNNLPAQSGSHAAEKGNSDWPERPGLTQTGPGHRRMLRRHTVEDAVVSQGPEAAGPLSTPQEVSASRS
Chain of UniProt P10398 (P10398 whole entry, looked up): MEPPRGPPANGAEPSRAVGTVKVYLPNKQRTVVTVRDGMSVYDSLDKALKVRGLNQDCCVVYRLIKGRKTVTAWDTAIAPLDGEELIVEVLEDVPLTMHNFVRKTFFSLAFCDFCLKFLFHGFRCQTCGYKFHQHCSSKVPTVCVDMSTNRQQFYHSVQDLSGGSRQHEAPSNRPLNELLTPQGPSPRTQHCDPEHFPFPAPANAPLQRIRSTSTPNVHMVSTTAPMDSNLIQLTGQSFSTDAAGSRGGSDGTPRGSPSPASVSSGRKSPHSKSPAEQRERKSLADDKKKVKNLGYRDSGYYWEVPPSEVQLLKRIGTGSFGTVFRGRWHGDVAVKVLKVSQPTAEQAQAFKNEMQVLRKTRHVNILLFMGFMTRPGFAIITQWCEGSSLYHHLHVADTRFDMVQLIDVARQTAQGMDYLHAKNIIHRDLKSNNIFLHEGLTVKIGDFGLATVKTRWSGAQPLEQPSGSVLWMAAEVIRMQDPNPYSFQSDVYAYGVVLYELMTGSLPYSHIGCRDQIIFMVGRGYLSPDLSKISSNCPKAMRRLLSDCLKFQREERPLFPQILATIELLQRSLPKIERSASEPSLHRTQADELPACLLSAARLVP
Chain of UniProt P00519 (P00519 whole entry, looked up): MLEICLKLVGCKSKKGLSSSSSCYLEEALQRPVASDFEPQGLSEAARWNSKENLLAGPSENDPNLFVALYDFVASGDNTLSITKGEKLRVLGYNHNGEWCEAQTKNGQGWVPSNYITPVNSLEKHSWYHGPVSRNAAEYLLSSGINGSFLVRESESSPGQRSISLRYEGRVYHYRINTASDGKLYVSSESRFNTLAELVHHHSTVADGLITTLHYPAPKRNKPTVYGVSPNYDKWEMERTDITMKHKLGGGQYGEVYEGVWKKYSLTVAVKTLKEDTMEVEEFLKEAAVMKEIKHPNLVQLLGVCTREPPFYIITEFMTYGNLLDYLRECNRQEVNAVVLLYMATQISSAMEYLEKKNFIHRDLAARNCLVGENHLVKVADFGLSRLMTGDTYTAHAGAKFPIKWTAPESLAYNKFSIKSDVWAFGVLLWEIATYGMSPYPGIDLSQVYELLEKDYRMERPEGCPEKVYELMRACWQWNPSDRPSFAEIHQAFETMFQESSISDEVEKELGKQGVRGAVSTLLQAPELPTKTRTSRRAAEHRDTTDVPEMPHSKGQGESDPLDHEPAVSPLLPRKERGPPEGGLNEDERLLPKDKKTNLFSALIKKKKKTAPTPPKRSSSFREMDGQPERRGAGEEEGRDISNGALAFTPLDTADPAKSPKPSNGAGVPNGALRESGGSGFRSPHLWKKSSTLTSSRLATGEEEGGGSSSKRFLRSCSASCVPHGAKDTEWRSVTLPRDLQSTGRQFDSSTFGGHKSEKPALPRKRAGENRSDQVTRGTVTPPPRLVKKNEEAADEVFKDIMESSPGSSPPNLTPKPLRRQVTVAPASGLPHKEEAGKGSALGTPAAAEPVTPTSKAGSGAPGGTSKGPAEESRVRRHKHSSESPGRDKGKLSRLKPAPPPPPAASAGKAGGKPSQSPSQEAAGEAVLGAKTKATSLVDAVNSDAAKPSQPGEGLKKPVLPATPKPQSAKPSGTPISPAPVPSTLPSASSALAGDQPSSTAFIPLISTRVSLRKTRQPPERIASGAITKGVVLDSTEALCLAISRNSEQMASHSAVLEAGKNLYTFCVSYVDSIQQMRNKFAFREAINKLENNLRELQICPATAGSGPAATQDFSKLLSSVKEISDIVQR
Chain of UniProt P27144 (P27144 whole entry, looked up): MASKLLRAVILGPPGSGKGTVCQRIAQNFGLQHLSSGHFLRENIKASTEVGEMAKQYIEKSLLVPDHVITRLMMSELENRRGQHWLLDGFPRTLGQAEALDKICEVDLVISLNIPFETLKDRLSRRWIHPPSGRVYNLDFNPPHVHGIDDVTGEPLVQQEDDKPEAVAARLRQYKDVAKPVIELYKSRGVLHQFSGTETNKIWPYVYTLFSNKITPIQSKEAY
Chain of UniProt Q9UPW5 (Q9UPW5 whole entry, looked up): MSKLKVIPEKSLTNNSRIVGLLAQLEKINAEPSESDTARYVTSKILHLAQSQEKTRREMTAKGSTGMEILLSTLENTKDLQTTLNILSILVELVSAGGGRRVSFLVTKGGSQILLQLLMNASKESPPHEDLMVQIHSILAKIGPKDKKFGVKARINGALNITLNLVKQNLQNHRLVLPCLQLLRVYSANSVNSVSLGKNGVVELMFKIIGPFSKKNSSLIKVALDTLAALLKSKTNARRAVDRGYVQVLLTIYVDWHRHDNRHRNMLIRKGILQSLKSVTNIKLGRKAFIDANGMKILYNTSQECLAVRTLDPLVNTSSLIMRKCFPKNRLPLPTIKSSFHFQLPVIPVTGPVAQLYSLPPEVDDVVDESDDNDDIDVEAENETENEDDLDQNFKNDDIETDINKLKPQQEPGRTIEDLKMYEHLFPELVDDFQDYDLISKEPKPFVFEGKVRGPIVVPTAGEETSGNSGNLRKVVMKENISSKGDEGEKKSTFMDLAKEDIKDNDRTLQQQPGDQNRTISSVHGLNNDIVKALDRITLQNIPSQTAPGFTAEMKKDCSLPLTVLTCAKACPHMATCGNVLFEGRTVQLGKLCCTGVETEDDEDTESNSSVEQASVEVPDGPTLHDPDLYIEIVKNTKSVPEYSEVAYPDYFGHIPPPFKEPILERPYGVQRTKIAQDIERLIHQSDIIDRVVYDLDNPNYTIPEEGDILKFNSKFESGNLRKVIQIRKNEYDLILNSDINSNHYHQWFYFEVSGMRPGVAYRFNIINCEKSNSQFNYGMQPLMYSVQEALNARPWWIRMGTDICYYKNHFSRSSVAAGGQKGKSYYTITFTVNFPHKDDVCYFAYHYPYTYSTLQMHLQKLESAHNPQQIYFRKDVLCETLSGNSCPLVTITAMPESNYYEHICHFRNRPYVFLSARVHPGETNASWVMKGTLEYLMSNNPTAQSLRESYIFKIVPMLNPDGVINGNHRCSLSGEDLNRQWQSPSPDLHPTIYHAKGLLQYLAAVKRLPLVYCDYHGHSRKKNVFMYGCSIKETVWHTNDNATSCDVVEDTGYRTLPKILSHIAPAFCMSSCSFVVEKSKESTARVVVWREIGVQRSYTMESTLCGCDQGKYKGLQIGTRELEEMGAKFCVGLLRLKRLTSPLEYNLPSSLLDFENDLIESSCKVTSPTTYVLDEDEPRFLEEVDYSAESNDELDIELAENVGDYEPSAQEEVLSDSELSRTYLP

Target | log2 fold change [1] | log2 fold change [2] | log2 fold change [3] | log2 fold change [4] | log2 fold change [5] | log2 fold change [6] | log2 fold change [7] | log2 fold change [8] | log2 fold change [9] | log2 fold change [10] | log2 fold change [11] | log2 fold change [12] | log2 fold change [13] | log2 fold change [14] | log2 fold change [15] | log2 fold change [16] | log2 fold change [17] | log2 fold change [18] | log2 fold change [19] | log2 fold change [20]
ANXA1 (UniProt P04083) | -0.012 | 0.013 | 0.015 | 0.014 | -0.009 | -0.008 | -0.021 | 0.003 | 0.016 | -0.013 | -0.001 | 0.007 | -0.003 | 0.007 | 0.005 | -0.01 | 0.03 | -0.024 | 0.025 | -0.003
ANKRD27 (UniProt Q96NW4) | 0.087 | -0.025 | 0.07 | 0.04 | -0.033 | 0.02 | -0.094 | -0.036 | 0 | 0.014 | 0.016 | -0.003 | -0.028 | -0.009 | 0.032 | 0.033 | -0.014 | 0.089 | 0.013 | -0.102
AKR1B1 (UniProt P15121) | -0.044 | -0.001 | -0.006 | 0.012 | -0.009 | -0.047 | -0.044 | -0.043 | -0.003 | -0.021 | 0.023 | -0.015 | 0.031 | -0.029 | -0.033 | -0.013 | 0.091 | -0.038 | 0.028 | 0.004
AMD1 (UniProt P17707) | 0.019 | 0.011 | -0.091 | -0.075 | 0.055 | 0.061 | 0.011 | 0.114 | -0.156 | -0.036 | -0.031 | 0.464 (active) | -0.02 | -0.013 | -0.054 | 0.019 | -0.015 | 0.155 | -0.023 | -0.119
ANLN (UniProt Q9NQW6) | -0.006 | -0.142 | 0.007 | -0.019 | -0.072 | 0.01 | -0.019 | -0.045 | -0.002 | -0.017 | 0.025 | -0.027 | 0.02 | -0.001 | -0.014 | 0.02 | -0.01 | 0.026 | 0.029 | -0.04
ABL1 isoform 2 (UniProt P00519) | 0.026 | -0.005 | -0.013 | 0.026 | -0.027 | 0.033 | -0.022 | -0.035 | 0.015 | -0.01 | 0.157 | 0.077 | 0.019 | 0.024 | -0.017 | -0.014 | -0.01 | 0.048 | 0.011 | -0.043
AIMP1 isoform 2 (UniProt Q12904) | 0.044 | 0.013 | -0.028 | 0.001 | -0.03 | 0.021 | -0.025 | -0.02 | 0.02 | 0.01 | 0.009 | 0.012 | 0.026 | 0.018 | 0.022 | -0.026 | 0.005 | -0.014 | -0.006 | 0.006
AK4 (UniProt P27144) | -0.024 | 0.024 | -0.024 | -0.01 | -0.01 | 0.015 | 0.015 | 0.036 | 0.02 | -0.002 | 0.06 | -0.019 | -0.036 | -0.016 | -0.008 | 0.021 | -0.005 | 0.012 | 0.022 | -0.017
ABHD16A (UniProt O95870) | -0.009 | -0.047 | 0.03 | 0.046 | -0.042 | 0.015 | -0.016 | 0.014 | 0.064 | -0.006 | -0.01 | 0.004 | 0.029 | 0.018 | 0.027 | -0.022 | 0.03 | -0.031 | -0.077 | -0.011
AKAP8L (UniProt Q9ULX6) | 0.061 | 0.093 | 0.032 | 0.002 | 0.017 | 0 | -0.022 | 0.029 | -0.032 | -0.002 | 0 | -0.046 | 0.002 | -0.019 | 0.009 | -0.02 | 0.003 | -0.271 (active) | 0.046 | 0.032
ARMCX3 (UniProt Q9UH62) | 0.023 | -0.02 | -0.005 | 0.009 | 0.033 | -0.005 | -0.043 | -0.016 | 0.064 | 0.03 | -0.073 | -0.027 | 0.006 | 0.013 | -0.042 | -0.053 | -0.029 | 0.004 | 0.039 | 0
ARFGAP1 (UniProt Q8N6T3) | -0.028 | -0.209 | -0.025 | 0.005 | 0.029 | -0.039 | -0.025 | -0.018 | 0.002 | 0.038 | -0.118 | 0.06 | -0.018 | -0.203 | 0.019 | 0.408 | 0.136 | -0.062 | 0.061 | -0.045
AGTPBP1 (UniProt Q9UPW5) | -0.033 | -0.084 | 0.027 | -0.029 | 0.042 | -0.053 | -0.039 | -0.017 | 0.005 | 0.022 | -0.255 | 0.001 | 0.013 | -0.058 | 0.008 | -0.026 | 0.051 | 0.077 | 0.005 | 0.012
ABHD17B (UniProt Q5VST6) | -0.08 | -0.047 | -0.011 | 0.044 | -0.043 | 0 | 0.021 | 0.064 | -0.111 | 0.014 | 0.067 | -0.031 | -0.053 | -0.037 | -0.036 | -0.076 | 0.001 | 0.013 | 0.127 | 0.018
ARAF (UniProt P10398) | -0.002 | -0.129 | -0.018 | 0.014 | -0.046 | 0.067 | 0.03 | 0.012 | -0.049 | -0.02 | 0.071 | -0.012 | 0.029 | -0.01 | 0.058 | -0.007 | 0.004 | 0.004 | 0.041 | 0.003
ABHD11 (UniProt Q8NFV4) | -0.064 | -0.049 | 0.001 | 0.057 | -0.008 | 0.171 | 0.011 | -0.047 | 0.015 | -0.014 | -0.012 | 0.057 | -0.04 | -0.048 | -0.2 | 0.018 | -0.241 | -0.013 | 0 | -0.017
